Publication PMC7862700, “An all-to-all approach to the identification of sequence-specific readers for epigenetic DNA modifications on cytosine”

Key:
Assay in all cases: DAPPL (digital affinity profiling via proximity ligation, sequencing); 10 mM Tris-HCl pH 7.5, 50 mM NaCl, 1 mM DTT, 4% glycerol, room temperature, 30 min; GST-TFs on glutathione beads, 16-mer random dsDNA library, 0.1% formaldehyde crosslink after washing; high values mean tight binding
Details in all cases: protein: recombinant; tags: N-terminal GST; dsDNA, one strand shown
ERF = molecular target: T1, ERF (Homo sapiens, UniProt P50548 1-548)
T1 sequence: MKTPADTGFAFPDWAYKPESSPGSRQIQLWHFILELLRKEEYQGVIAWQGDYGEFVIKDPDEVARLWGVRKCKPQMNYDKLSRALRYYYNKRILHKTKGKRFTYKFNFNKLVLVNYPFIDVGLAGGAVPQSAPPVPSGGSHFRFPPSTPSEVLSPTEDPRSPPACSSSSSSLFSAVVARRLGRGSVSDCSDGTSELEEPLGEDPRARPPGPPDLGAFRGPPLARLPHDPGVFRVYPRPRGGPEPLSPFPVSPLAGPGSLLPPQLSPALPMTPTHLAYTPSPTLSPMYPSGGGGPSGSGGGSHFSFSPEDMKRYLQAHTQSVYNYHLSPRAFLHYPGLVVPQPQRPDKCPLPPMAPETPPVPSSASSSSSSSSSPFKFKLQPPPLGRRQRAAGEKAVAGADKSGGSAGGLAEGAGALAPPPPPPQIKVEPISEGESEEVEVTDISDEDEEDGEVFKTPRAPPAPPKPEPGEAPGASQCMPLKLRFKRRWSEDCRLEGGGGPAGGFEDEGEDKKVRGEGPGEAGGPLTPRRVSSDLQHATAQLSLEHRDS
How it was run: (§1)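 Binding signal is defined as a hexamer's read frequency for one factor over its frequency for the tag-only sample. To obtain reads, GST-fused human transcription factors were expressed in yeast, captured on glutathione beads, barcoded with DNA and pooled with that sample. Pools met 200 nmole of a 16-mer random double-stranded DNA library in Tris/NaCl/DTT/glycerol buffer for 30 min at room temperature before washing, 0.1% formaldehyde crosslinking, proximity ligation (BsaI/T4 ligase, 1 h, 37 °C), PCR and Illumina NextSeq500 sequencing.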

ETV3L = molecular target: T2, ETV3L (Homo sapiens, UniProt Q6ZN32 1-361)
T2 sequence: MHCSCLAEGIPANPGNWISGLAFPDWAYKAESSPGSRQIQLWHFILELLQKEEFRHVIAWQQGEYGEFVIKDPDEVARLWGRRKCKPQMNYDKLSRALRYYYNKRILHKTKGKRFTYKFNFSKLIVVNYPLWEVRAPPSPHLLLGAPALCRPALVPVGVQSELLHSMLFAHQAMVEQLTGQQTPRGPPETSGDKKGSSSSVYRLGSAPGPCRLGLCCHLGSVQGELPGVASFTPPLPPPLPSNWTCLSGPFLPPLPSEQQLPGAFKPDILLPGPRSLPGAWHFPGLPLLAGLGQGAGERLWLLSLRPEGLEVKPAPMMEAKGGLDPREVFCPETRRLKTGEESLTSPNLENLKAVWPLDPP
How it was run: as §1

ETS2 = molecular target: T3, ETS2 (Homo sapiens, UniProt P15036 1-469)
T3 sequence: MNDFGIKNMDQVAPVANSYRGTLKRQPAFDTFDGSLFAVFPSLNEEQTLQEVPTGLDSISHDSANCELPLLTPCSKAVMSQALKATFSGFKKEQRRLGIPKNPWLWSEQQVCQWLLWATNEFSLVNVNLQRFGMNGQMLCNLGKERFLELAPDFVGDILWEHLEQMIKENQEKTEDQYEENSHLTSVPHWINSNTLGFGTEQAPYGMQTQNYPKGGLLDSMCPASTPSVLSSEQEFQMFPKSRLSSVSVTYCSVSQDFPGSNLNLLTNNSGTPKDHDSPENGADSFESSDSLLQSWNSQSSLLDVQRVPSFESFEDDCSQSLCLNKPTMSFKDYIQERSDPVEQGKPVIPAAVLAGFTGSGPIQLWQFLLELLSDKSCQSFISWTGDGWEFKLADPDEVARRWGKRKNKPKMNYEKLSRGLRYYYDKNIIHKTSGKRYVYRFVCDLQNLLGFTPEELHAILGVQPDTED
How it was run: as §1

SPDEF = molecular target: T4, SPDEF (Homo sapiens, UniProt O95238 1-335)
T4 sequence: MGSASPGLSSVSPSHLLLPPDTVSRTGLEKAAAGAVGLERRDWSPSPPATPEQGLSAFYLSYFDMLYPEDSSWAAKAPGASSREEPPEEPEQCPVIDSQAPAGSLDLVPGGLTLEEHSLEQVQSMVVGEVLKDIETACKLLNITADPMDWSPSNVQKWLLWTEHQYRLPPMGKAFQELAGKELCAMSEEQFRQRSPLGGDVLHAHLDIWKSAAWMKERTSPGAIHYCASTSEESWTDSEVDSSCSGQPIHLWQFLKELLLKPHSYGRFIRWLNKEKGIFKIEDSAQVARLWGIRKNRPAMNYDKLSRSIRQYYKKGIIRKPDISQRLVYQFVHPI
How it was run: as §1

ETV7 = molecular target: T5, ETV7 (Homo sapiens, UniProt Q9Y603 1-341)
T5 sequence: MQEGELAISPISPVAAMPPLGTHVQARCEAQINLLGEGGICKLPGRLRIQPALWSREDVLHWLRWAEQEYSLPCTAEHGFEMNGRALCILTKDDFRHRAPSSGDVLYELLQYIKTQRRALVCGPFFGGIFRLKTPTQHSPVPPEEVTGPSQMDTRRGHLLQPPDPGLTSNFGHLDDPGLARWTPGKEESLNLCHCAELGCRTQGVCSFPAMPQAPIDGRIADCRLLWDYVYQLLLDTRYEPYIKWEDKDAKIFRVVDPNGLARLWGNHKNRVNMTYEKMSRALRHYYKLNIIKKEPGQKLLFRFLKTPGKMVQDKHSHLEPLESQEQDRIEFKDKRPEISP
How it was run: as §1

ELF5 = molecular target: T6, ELF5 (Homo sapiens, UniProt Q9UKW6-2 1-255)
T6 sequence: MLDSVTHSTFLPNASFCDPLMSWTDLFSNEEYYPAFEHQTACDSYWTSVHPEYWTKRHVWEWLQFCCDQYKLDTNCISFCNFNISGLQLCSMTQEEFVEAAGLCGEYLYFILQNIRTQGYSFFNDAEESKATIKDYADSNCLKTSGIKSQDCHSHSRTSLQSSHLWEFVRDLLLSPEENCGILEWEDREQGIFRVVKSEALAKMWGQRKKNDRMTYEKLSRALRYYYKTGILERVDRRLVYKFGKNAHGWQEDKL
How it was run: as §1

ETV3 = molecular target: T7, ETV3 (Homo sapiens, UniProt P41162-2 1-143)
T7 sequence: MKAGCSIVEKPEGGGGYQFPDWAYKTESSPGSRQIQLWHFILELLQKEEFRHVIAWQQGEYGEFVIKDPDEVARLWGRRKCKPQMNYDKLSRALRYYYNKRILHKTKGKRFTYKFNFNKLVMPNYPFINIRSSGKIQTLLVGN
How it was run: as §1

ETV6 = ETV6 (Homo sapiens, UniProt P41212 1-452)
How it was run: as §1

Sequence of ETV6 (P41212 whole entry): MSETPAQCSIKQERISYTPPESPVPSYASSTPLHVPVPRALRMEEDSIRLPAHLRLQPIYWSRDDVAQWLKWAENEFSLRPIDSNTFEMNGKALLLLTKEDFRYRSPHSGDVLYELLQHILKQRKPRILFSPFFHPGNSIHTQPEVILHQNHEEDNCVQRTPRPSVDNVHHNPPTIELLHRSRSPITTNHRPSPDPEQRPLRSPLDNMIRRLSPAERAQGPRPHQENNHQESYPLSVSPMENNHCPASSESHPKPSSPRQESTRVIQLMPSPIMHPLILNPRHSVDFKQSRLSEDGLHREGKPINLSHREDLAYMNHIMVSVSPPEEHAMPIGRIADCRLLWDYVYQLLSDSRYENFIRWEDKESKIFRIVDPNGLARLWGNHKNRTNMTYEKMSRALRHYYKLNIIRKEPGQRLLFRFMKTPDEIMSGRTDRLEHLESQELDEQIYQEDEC

Sequence	binding signal (ERF)	binding signal (ETV3L)	binding signal (ETS2)	binding signal (SPDEF)	binding signal (ETV7)	binding signal (ELF5)	binding signal (ETV3)	binding signal (ETV6)
CTTAGT	1.29 fold enrichment (6-mer frequency, TF over GST control)	1.18 fold enrichment (6-mer frequency, TF over GST control)	1.15 fold enrichment (6-mer frequency, TF over GST control)	1.2 fold enrichment (6-mer frequency, TF over GST control)	1.07 fold enrichment (6-mer frequency, TF over GST control)	1.13 fold enrichment (6-mer frequency, TF over GST control)	1.31 fold enrichment (6-mer frequency, TF over GST control)	1.24 fold enrichment (6-mer frequency, TF over GST control)
AGCTTA	1.2 fold enrichment (6-mer frequency, TF over GST control)	1.08 fold enrichment (6-mer frequency, TF over GST control)	1.15 fold enrichment (6-mer frequency, TF over GST control)	1.17 fold enrichment (6-mer frequency, TF over GST control)	1.15 fold enrichment (6-mer frequency, TF over GST control)	1.08 fold enrichment (6-mer frequency, TF over GST control)	1.17 fold enrichment (6-mer frequency, TF over GST control)	1.05 fold enrichment (6-mer frequency, TF over GST control)
ACTATC	1.21 fold enrichment (6-mer frequency, TF over GST control)	1.15 fold enrichment (6-mer frequency, TF over GST control)	1.19 fold enrichment (6-mer frequency, TF over GST control)	1.18 fold enrichment (6-mer frequency, TF over GST control)	1.19 fold enrichment (6-mer frequency, TF over GST control)	1.13 fold enrichment (6-mer frequency, TF over GST control)	1.13 fold enrichment (6-mer frequency, TF over GST control)	1.1 fold enrichment (6-mer frequency, TF over GST control)
CATTCT	1.43 fold enrichment (6-mer frequency, TF over GST control)	1.31 fold enrichment (6-mer frequency, TF over GST control)	1.23 fold enrichment (6-mer frequency, TF over GST control)	1.24 fold enrichment (6-mer frequency, TF over GST control)	1.35 fold enrichment (6-mer frequency, TF over GST control)	1.27 fold enrichment (6-mer frequency, TF over GST control)	1.21 fold enrichment (6-mer frequency, TF over GST control)	1.34 fold enrichment (6-mer frequency, TF over GST control)
ATGTTC	1.27 fold enrichment (6-mer frequency, TF over GST control)	1.31 fold enrichment (6-mer frequency, TF over GST control)	1.25 fold enrichment (6-mer frequency, TF over GST control)	1.3 fold enrichment (6-mer frequency, TF over GST control)	1.3 fold enrichment (6-mer frequency, TF over GST control)	1.32 fold enrichment (6-mer frequency, TF over GST control)	1.34 fold enrichment (6-mer frequency, TF over GST control)	1.18 fold enrichment (6-mer frequency, TF over GST control)
AAGTAT	1.38 fold enrichment (6-mer frequency, TF over GST control)	1.47 fold enrichment (6-mer frequency, TF over GST control)	1.46 fold enrichment (6-mer frequency, TF over GST control)	1.31 fold enrichment (6-mer frequency, TF over GST control)	1.5 fold enrichment (6-mer frequency, TF over GST control)	1.56 fold enrichment (6-mer frequency, TF over GST control)	1.46 fold enrichment (6-mer frequency, TF over GST control)	1.58 fold enrichment (6-mer frequency, TF over GST control)
AACCCT	1.17 fold enrichment (6-mer frequency, TF over GST control)	1.24 fold enrichment (6-mer frequency, TF over GST control)	1.26 fold enrichment (6-mer frequency, TF over GST control)	1.17 fold enrichment (6-mer frequency, TF over GST control)	1.24 fold enrichment (6-mer frequency, TF over GST control)	1.28 fold enrichment (6-mer frequency, TF over GST control)	1.27 fold enrichment (6-mer frequency, TF over GST control)	1.33 fold enrichment (6-mer frequency, TF over GST control)
TCTTCT	1.24 fold enrichment (6-mer frequency, TF over GST control)	1.29 fold enrichment (6-mer frequency, TF over GST control)	1.23 fold enrichment (6-mer frequency, TF over GST control)	1.16 fold enrichment (6-mer frequency, TF over GST control)	1.06 fold enrichment (6-mer frequency, TF over GST control)	1.19 fold enrichment (6-mer frequency, TF over GST control)	1.25 fold enrichment (6-mer frequency, TF over GST control)	1.29 fold enrichment (6-mer frequency, TF over GST control)
TATTTT	1.19 fold enrichment (6-mer frequency, TF over GST control)	1.41 fold enrichment (6-mer frequency, TF over GST control)	1.35 fold enrichment (6-mer frequency, TF over GST control)	1.24 fold enrichment (6-mer frequency, TF over GST control)	1.49 fold enrichment (6-mer frequency, TF over GST control)	1.29 fold enrichment (6-mer frequency, TF over GST control)	1.39 fold enrichment (6-mer frequency, TF over GST control)	1.36 fold enrichment (6-mer frequency, TF over GST control)
TTTCTC	1.58 fold enrichment (6-mer frequency, TF over GST control)	1.68 fold enrichment (6-mer frequency, TF over GST control)	1.77 fold enrichment (6-mer frequency, TF over GST control)	1.49 fold enrichment (6-mer frequency, TF over GST control)	1.57 fold enrichment (6-mer frequency, TF over GST control)	1.56 fold enrichment (6-mer frequency, TF over GST control)	1.62 fold enrichment (6-mer frequency, TF over GST control)	1.65 fold enrichment (6-mer frequency, TF over GST control)
AAAAGC	1.15 fold enrichment (6-mer frequency, TF over GST control)	1.23 fold enrichment (6-mer frequency, TF over GST control)	1.15 fold enrichment (6-mer frequency, TF over GST control)	1.07 fold enrichment (6-mer frequency, TF over GST control)	1.35 fold enrichment (6-mer frequency, TF over GST control)	1.26 fold enrichment (6-mer frequency, TF over GST control)	1.22 fold enrichment (6-mer frequency, TF over GST control)	1.26 fold enrichment (6-mer frequency, TF over GST control)
TAGTTC	1.29 fold enrichment (6-mer frequency, TF over GST control)	1.44 fold enrichment (6-mer frequency, TF over GST control)	1.43 fold enrichment (6-mer frequency, TF over GST control)	1.5 fold enrichment (6-mer frequency, TF over GST control)	1.31 fold enrichment (6-mer frequency, TF over GST control)	1.41 fold enrichment (6-mer frequency, TF over GST control)	1.49 fold enrichment (6-mer frequency, TF over GST control)	1.41 fold enrichment (6-mer frequency, TF over GST control)
TCTTGT	1.68 fold enrichment (6-mer frequency, TF over GST control)	1.61 fold enrichment (6-mer frequency, TF over GST control)	1.47 fold enrichment (6-mer frequency, TF over GST control)	1.57 fold enrichment (6-mer frequency, TF over GST control)	1.57 fold enrichment (6-mer frequency, TF over GST control)	1.42 fold enrichment (6-mer frequency, TF over GST control)	1.5 fold enrichment (6-mer frequency, TF over GST control)	1.48 fold enrichment (6-mer frequency, TF over GST control)
CCCGTT	1.13 fold enrichment (6-mer frequency, TF over GST control)	1.19 fold enrichment (6-mer frequency, TF over GST control)	1.1 fold enrichment (6-mer frequency, TF over GST control)	1.2 fold enrichment (6-mer frequency, TF over GST control)	1.19 fold enrichment (6-mer frequency, TF over GST control)	1.27 fold enrichment (6-mer frequency, TF over GST control)	1.17 fold enrichment (6-mer frequency, TF over GST control)	1.16 fold enrichment (6-mer frequency, TF over GST control)
CTCGTT	1.4 fold enrichment (6-mer frequency, TF over GST control)	1.43 fold enrichment (6-mer frequency, TF over GST control)	1.27 fold enrichment (6-mer frequency, TF over GST control)	1.27 fold enrichment (6-mer frequency, TF over GST control)	1.37 fold enrichment (6-mer frequency, TF over GST control)	1.44 fold enrichment (6-mer frequency, TF over GST control)	1.25 fold enrichment (6-mer frequency, TF over GST control)	1.23 fold enrichment (6-mer frequency, TF over GST control)
